Source: the supplement of paper PMC4166925
± gives the standard deviation of the averaged measurements. Whole data set: some 33,000 sequences, median “E-score (dimensionless, -0.5 to 0.5)” near -0.046, cut for the highest 2% near 0.36. The full list was thinned out, with the highest values kept by preference.

tested on: T1, SpTbr T-box DNA-binding domain (GST fusion); assay: PBM E-score of 8-mer (E-score (dimensionless, -0.5 to 0.5)); Tbr is Tbrain of the sea star Patiria miniata (Pm) or the sea urchin Strongylocentrotus purpuratus (Sp); higher = stronger binding preference; settings: the construct has about 5 more residues each side
T1 sequence: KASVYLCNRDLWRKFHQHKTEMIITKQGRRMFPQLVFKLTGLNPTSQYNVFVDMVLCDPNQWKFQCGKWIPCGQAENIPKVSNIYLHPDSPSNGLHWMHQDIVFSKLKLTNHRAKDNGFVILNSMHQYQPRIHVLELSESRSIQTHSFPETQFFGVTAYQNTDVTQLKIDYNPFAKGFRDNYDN
Protocol: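 Universal protein-binding microarray (Agilent AMADID 016060, 60-bp probes with a 35-bp variable region) incubated with 200 nM GST-fused Strongylocentrotus purpuratus Tbr T-box DNA-binding domain (residues 362-554) in PBS pH 7.5. Scored for every ungapped 8-mer (given with its reverse complement) as E-score (range -0.5 to 0.5; >0.45 counts as bound) and Z-score of median probe intensity. Two replicate arrays (datasets 1 and 2).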
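Note: protein at 200 nM in PBS on universal double-stranded arrays.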

Sequence	PBM E-score of 8-mer
CTCGGGCC	-0.167 ± 0.0065
AGTGTGTA	0.229 ± 0.018
GACTCTCA	0.0161 ± 0.056
AAGGCGTA	0.153 ± 0.028
GGTGTAAC	0.349 ± 0.014
AGCGAAAA	-0.0276 ± 0.011
GTCATAAA	-0.00255 ± 0.054
TTCGCGAA	0.3584 ± 0.0003
ACGTGTCA	0.458 ± 0.0068
GCAGTGCC	-0.102 ± 0.027
TGGTGACA	0.39 ± 0.0062
ATACCTGG	0.0363 ± 0.063
AGGCGTTA	0.434 ± 0.018
CTGCGAGA	0.185 ± 0.0098
GTGCGTGA	0.316 ± 0.057
AACCCCGC	0.136 ± 0.034
CCTGTTAA	0.168 ± 0.067
GAGGTGGC	0.3855 ± 0.0037
CACAAGTC	0.166 ± 0.039
ATTTCGCA	0.335 ± 0.025
CGTTAGGA	-0.0398 ± 0.0099
CCCCTCCG	0.119 ± 0.066
GGGGGTCA	0.0604 ± 0.0046
AAAGGTCC	0.0265 ± 0.0014
TCCATCGA	-0.0839 ± 0.076

Sequence	PBM E-score of 8-mer
CGTGCTCA	-0.0222 ± 0.013
ACACCCTA	0.371 ± 0.01
ACCGAGGA	-0.0878 ± 0.039
ATTATAGG	-0.255 ± 0.027
CTTGACCC	-0.308 ± 0.038
TGTGTTAA	0.407 ± 0.011
AGCTATTG	-0.0351 ± 0.028
AACACTCC	0.283 ± 0.039
CGAGGGCC	-0.127 ± 0.057
CAAGTTCG	0.0356 ± 0.0073
CACCTAAG	0.383 ± 0.019
ACCACCTG	0.224 ± 0.037
ACGCGCGG	0.229 ± 0.028
CTGACATC	-0.107 ± 0.031
CGCTGTAC	-0.164 ± 0.046
GTAGAAAA	-0.0889 ± 0.057
CAGACCTG	-0.0842 ± 0.0016
AGCCAATG	-0.218 ± 0.056
CAATTGAG	-0.2 ± 0.036
CGTGTCTA	0.135 ± 0.05
GTCAAGCA	0.0528 ± 0.058
ACTGCGAA	0.332 ± 0.018
CTTACTCC	-0.125 ± 0.049
CATTAACA	0.329 ± 0.029
CTTACACC	0.392 ± 0.025

Sequence	PBM E-score of 8-mer
GGAGGGTA	-0.0485 ± 0.045
TACTCACA	0.371 ± 0.0028
CTTCGCGC	0.407 ± 0.032
CCTGTCAA	0.328 ± 0.025
CACCTTGA	0.367 ± 0.042
GTTTCAAA	-0.327 ± 0.079
AAATGGTA	-0.152 ± 0.041
CGCATATC	-0.0822 ± 0.013
CAGAGTTC	-0.129 ± 0.032
GCTTGTGA	0.202 ± 0.074
AGTTCCAT	0.00979 ± 0.0044
GATCGAGA	0.00394 ± 0.097
AGTGACAT	0.277 ± 0.056
AGAAGACA	0.0347 ± 0.065
ACTTGAGG	-0.00245 ± 0.078
AGTGTCAT	0.405 ± 0.017
ACACTTGA	0.347 ± 0.0096
ACACCACT	0.269 ± 0.02
AGCTGTGG	0.129 ± 0.058
AGTGTGAC	0.445 ± 0.011
GAGACCTC	-0.305 ± 0.013
GGTAGACA	-0.025 ± 0.028
ACGGCGTG	0.232 ± 0.0069
ATTCTCAA	0.138 ± 0.062
GGCTAACA	0.235 ± 0.024

Sequence	PBM E-score of 8-mer
AATCGCAG	0.0391 ± 0.046
AATTCACG	0.345 ± 0.01
ATGGGCAG	-0.0503 ± 0.058
GTGTCAGA	0.387 ± 0.023
AGATGTTC	0.0355 ± 0.018
CAGCGCGA	0.199 ± 0.0059
AACGCATA	0.0089 ± 0.0093
AGACCTCA	0.1 ± 0.022
AATGTGTA	0.207 ± 0.05
GTGCCAAC	0.4114 ± 0.0035
ATTCGCGC	0.387 ± 0.012
CTCCACAC	0.37 ± 0.0083
CAAGTGCG	0.395 ± 0.02
GTGGCCAC	0.225 ± 0.026
GACACCAC	0.367 ± 0.039
ACCGTTCA	0.027 ± 0.023
CAGCATGA	-0.154 ± 0.015
GAGTGTTA	0.386 ± 0.021
AATGGATC	-0.0632 ± 0.037
AATCACAG	0.06 ± 0.051
CCCACCTC	0.251 ± 0.043
GTTGTTAA	0.339 ± 0.034
AGTGCGAA	0.47263 ± 0.00019
CTTCGCAC	0.461 ± 0.015
CAGAGGAG	-0.063 ± 0.011

Sequence	PBM E-score of 8-mer
GTGATAAC	0.395 ± 0.0074
CACCTGAA	0.29 ± 0.0089
ATTGTCGA	0.0605 ± 0.042
GACCAAAA	-0.133 ± 0.0068
ATTCAAGG	-0.262 ± 0.017
TAACATTA	-0.0674 ± 0.087
GTTCGCGA	0.389 ± 0.0052
GACTCACA	0.313 ± 0.038
CGTGTGAC	0.399 ± 0.012
AGCACCCG	0.257 ± 0.011
AAAAGTGT	0.39 ± 0.016
ATCGTCAA	0.158 ± 0.0046
GCATGGGC	-0.0364 ± 0.0065
CTAGTTTA	-0.132 ± 0.14
CTTGTCAA	0.355 ± 0.0065
CACCAATG	0.179 ± 0.0061
CAGGTGTA	0.358 ± 0.0037
CTCAAGGC	-0.137 ± 0.013
CTGTGGAA	0.061 ± 0.12
AGGAAACT	-0.0834 ± 0.015
ATCCTGTG	0.00404 ± 0.015
GCGTGTGA	0.399 ± 0.0074
CCACTTAG	-0.0238 ± 0.042
CTGGTGCC	0.141 ± 0.076
ACCTGGTA	-0.0333 ± 0.028

Sequence	PBM E-score of 8-mer
AACAACAA	0.102 ± 0.0091
GGTGCAAA	0.3907 ± 0.0034
TAAGGTGA	0.331 ± 0.021
CACCTCTG	0.3929 ± 0.0014
GGTCTACA	-0.0571 ± 0.025
CTGAACAC	-0.0318 ± 0.035
ATGTCATA	-0.202 ± 0.0053
TAGTGGGA	-0.0317 ± 0.03
GACAATTA	0.029 ± 0.11
AATGCGAA	0.0358 ± 0.024
ACTCACAT	0.124 ± 0.049
TTGCGAAA	0.33 ± 0.038
GGTGATAC	0.221 ± 0.028
AGAGGGAA	-0.179 ± 0.028
ACAGTGTC	0.213 ± 0.0024
AGTGCGGA	0.257 ± 0.023
CGGTGGAA	-0.0405 ± 0.033
AAGTGTCA	0.46288 ± 2.8e-05
AGTGAGAC	0.169 ± 0.04
CACAGGTC	0.198 ± 0.045
CGAGTTAA	0.193 ± 0.008
ATCAGATA	-0.0339 ± 0.043
CCACATTC	0.14 ± 0.06
CAAGGTAA	-0.0662 ± 0.017
CATTCGTA	-0.0369 ± 0.038

Sequence	PBM E-score of 8-mer
ACGGTGTC	0.271 ± 0.051
GTTTCGCA	0.36 ± 0.02
ACCTGCCT	0.00297 ± 0.084
CACCTCCC	0.389 ± 0.017
CGTGAGGA	0.178 ± 0.011
ACTGGACC	-0.203 ± 0.069
AGCCACAC	0.311 ± 0.049
ACAATTCA	0.163 ± 0.069
CTTTAAGC	-0.136 ± 0.004
AGTGTTAA	0.436 ± 0.021
AACCTAAC	-0.0237 ± 0.04
GGGCGTTA	0.2697 ± 0.0022
AGTCACAT	0.1318 ± 0.0012
GGGTGATA	0.253 ± 0.0088
AACCTTCG	-0.0878 ± 0.018
CCACTTAC	0.161 ± 0.0085
GGCCACAA	0.0675 ± 0.11
ATCTCAAC	0.00654 ± 0.026
GACACGTC	0.333 ± 0.0087
GGCGTCAA	0.412 ± 0.018
ATTTGTGA	0.181 ± 0.085
TCTGTGAA	0.329 ± 0.017
ACAAGTGA	0.243 ± 0.07
